# Measured values reported in the supplement of paper PMC10338343.
# ± gives the standard deviation.
# Legend:
# [1] = system: MILI (PIWIL2) piRISC loaded with piRNA #1 (26 nt); assay: pre-steady-state target cleavage rate (min^-1); guide: piRNA #1 5'p-UGAGGUAGUAGGUUGUAUAGUAUCCA; higher = faster piRNA-guided slicing of the target; conditions: auxiliary factor: 500 nM mouse GTSF1
# How it was run: (§1)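 Cleave-'n-Seq used a transcribed, DNA-blocked target RNA library at 0.1 nM and active affinity-purified piRISC with one synthetic guide at 1 nM, with or without 500 nM GTSF1 partner protein, in HEPES–potassium acetate buffer at 33 °C for 0–8 or 0–960 min. Uncleaved targets were sequenced and normalised to depth and to weakly complementary targets, and three trials were pooled with k3 capped at 0.0001 min^-1. The pre-steady-state cleavage rate was estimated by a burst-and-steady-state fit.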
# [2] = system: EfPiwi piRISC loaded with piRNA #1 (26 nt); assay: pre-steady-state target cleavage rate (min^-1); auxiliary factor: 500 nM Ephydatia muelleri Gtsf1; guide: piRNA #1 5'p-UGAGGUAGUAGGUUGUAUAGUAUCCA; MIWI and MILI are mouse PIWI proteins and EfPiwi is from a freshwater sponge; tags in brackets are library labels; higher = faster piRNA-guided slicing of the target
# How it was run: as §1
sequence,measurement,setting,value
GGAGUGGAUACUAUACAACCUACUGACCUCA,pre-steady-state target cleavage rate,[1],0.0789 ± 0.011
same,pre-steady-state target cleavage rate,[2],0.00401 ± 0.0014
GGAGACCUUACCUAUACAACCUACUACCUCA,pre-steady-state target cleavage rate,[1],0.0629 ± 0.016
same,pre-steady-state target cleavage rate,[2],0.0117 ± 0.0057
GGAGAGGAUACUAUACAUCCUACUACCUCA,pre-steady-state target cleavage rate,[1],0.28 ± 0.023
same,pre-steady-state target cleavage rate,[2],0.0116 ± 0.0055
GGAGACGAUACUAUAGAACCUACUACCUCA,pre-steady-state target cleavage rate,[1],0.184 ± 0.015
same,pre-steady-state target cleavage rate,[2],0.00433 ± 0.0017
GGAGACGCAUACUAUACAACCUACUACCUCA,pre-steady-state target cleavage rate,[1],0.268 ± 0.024
same,pre-steady-state target cleavage rate,[2],0.0478 ± 0.018
GGAGACCAUUCUAUACAACCUUCUACCUCA,pre-steady-state target cleavage rate,[1],0.0122 ± 0.0038
same,pre-steady-state target cleavage rate,[2],0.00336 ± 0.0032
GGAGUGGAUACUAUACAACCUAUACCUCA,pre-steady-state target cleavage rate,[1],0.0048 ± 0.002
same,pre-steady-state target cleavage rate,[2],0.00334 ± 0.0019
GGAGUGGACACUAUACAACCUACUACCUCA,pre-steady-state target cleavage rate,[1],0.241 ± 0.025
same,pre-steady-state target cleavage rate,[2],0.115 ± 0.041
GGAGUGGAUACUAUACUUCCUACUACCUCA,pre-steady-state target cleavage rate,[1],0.202 ± 0.013
same,pre-steady-state target cleavage rate,[2],0.0195 ± 0.01
GGAGUGGUUACUAUACAACCUUCUACCUCA,pre-steady-state target cleavage rate,[1],0.0099 ± 0.0024
same,pre-steady-state target cleavage rate,[2],0.00361 ± 0.0018
GGAGACCUAACUAUACGACCUACUACCUCA,pre-steady-state target cleavage rate,[1],0.0254 ± 0.011
same,pre-steady-state target cleavage rate,[2],0.00758 ± 0.0045
GGAGUGGAUACUAUACAAGCUACUACCUGA,pre-steady-state target cleavage rate,[1],0.0875 ± 0.014
same,pre-steady-state target cleavage rate,[2],0.00454 ± 0.0019
GGAGACCUAUCUACUACAACCUACUACCUCA,pre-steady-state target cleavage rate,[1],0.0541 ± 0.0097
same,pre-steady-state target cleavage rate,[2],0.00749 ± 0.0039
GGAGUGGAAACUAUACAACGUACUACCUCA,pre-steady-state target cleavage rate,[1],0.0251 ± 0.0048
same,pre-steady-state target cleavage rate,[2],0.00364 ± 0.0017
GGAGACCUUACUAUACAACCUACUACCUGA,pre-steady-state target cleavage rate,[1],0.117 ± 0.016
same,pre-steady-state target cleavage rate,[2],0.00415 ± 0.0019
GGAGUCGAUACUAUUCAACCUACUACCUCA,pre-steady-state target cleavage rate,[1],0.192 ± 0.012
same,pre-steady-state target cleavage rate,[2],0.00506 ± 0.0029
GGAGAGGAUACAAUACUACCUACUACCUCA,pre-steady-state target cleavage rate,[1],0.154 ± 0.013
same,pre-steady-state target cleavage rate,[2],0.00424 ± 0.0028
GGAGUGGAUACUAGACAACCUACUACCUCA,pre-steady-state target cleavage rate,[1],0.193 ± 0.011
same,pre-steady-state target cleavage rate,[2],0.226 ± 0.081
GGAGACCUAACUAUACAACCUACAUCCUCA,pre-steady-state target cleavage rate,[1],0.0364 ± 0.013
same,pre-steady-state target cleavage rate,[2],0.00597 ± 0.0051
GGAGACCUAUCUUUUCAACCUACUACCUCA,pre-steady-state target cleavage rate,[1],0.0272 ± 0.0082
same,pre-steady-state target cleavage rate,[2],0.00766 ± 0.0047
GGAGACGAUACUAUUCAAGCUACUACCUCA,pre-steady-state target cleavage rate,[1],0.23 ± 0.015
same,pre-steady-state target cleavage rate,[2],0.00454 ± 0.002
GGAGUGGAUACUACUACAACCUACUACCUCA,pre-steady-state target cleavage rate,[1],0.193 ± 0.012
same,pre-steady-state target cleavage rate,[2],0.114 ± 0.038
GGAGAGGAUACAAUACAACCUUCUACCUCA,pre-steady-state target cleavage rate,[1],0.0148 ± 0.003
same,pre-steady-state target cleavage rate,[2],0.00307 ± 0.0023
GGAGACGAUACUAUACAACCUCUACCUCA,pre-steady-state target cleavage rate,[1],0.0213 ± 0.0044
same,pre-steady-state target cleavage rate,[2],0.00608 ± 0.0025
GGAGACCAUACUAUACAACCUACUAGCACA,pre-steady-state target cleavage rate,[1],0.0527 ± 0.018
same,pre-steady-state target cleavage rate,[2],0.00447 ± 0.0023
GGAGACGAUACAAUACAACCAACUACCUCA,pre-steady-state target cleavage rate,[1],0.0105 ± 0.0027
same,pre-steady-state target cleavage rate,[2],0.0037 ± 0.0029
GGAGUGGAUACUAUACAACCAACUACCUGA,pre-steady-state target cleavage rate,[1],0.00303 ± 0.0022
same,pre-steady-state target cleavage rate,[2],0.00303 ± 0.0013
GGAGACGAUACUAUACAACCUACUACCAUCA,pre-steady-state target cleavage rate,[1],0.134 ± 0.013
same,pre-steady-state target cleavage rate,[2],0.00489 ± 0.002
GGAGAGGUUACUAUACAACCUACUACCUGA,pre-steady-state target cleavage rate,[1],0.0157 ± 0.0052
same,pre-steady-state target cleavage rate,[2],0.00474 ± 0.0019
GGAGACGAUACUGAUACAACCUACUACCUCA,pre-steady-state target cleavage rate,[1],0.203 ± 0.018
same,pre-steady-state target cleavage rate,[2],0.00712 ± 0.0036
GGAGACCAUACUAUACGACCUACUACCUCA,pre-steady-state target cleavage rate,[1],0.0852 ± 0.016
same,pre-steady-state target cleavage rate,[2],0.0094 ± 0.0037
GGAGACGAUACUAUACAAGCUAGUACCUCA,pre-steady-state target cleavage rate,[1],0.105 ± 0.028
same,pre-steady-state target cleavage rate,[2],0.00387 ± 0.002
GGAGACCUAUCUAUACAACCUACUACCUA,pre-steady-state target cleavage rate,[1],0.0666 ± 0.0086
same,pre-steady-state target cleavage rate,[2],0.00487 ± 0.0042
GGAGACCAUUCUAUACAACCUACUAGCUCA,pre-steady-state target cleavage rate,[1],0.0909 ± 0.015
same,pre-steady-state target cleavage rate,[2],0.00323 ± 0.0026
GGAGAGGAUACAAUACAAGCUACUACCUCA,pre-steady-state target cleavage rate,[1],0.178 ± 0.017
same,pre-steady-state target cleavage rate,[2],0.0036 ± 0.0019
GGAGAGGAUACUAUACAACCUACUAACCUCA,pre-steady-state target cleavage rate,[1],0.159 ± 0.016
same,pre-steady-state target cleavage rate,[2],0.00574 ± 0.0027
GGAGUGGAUACUAUACCAACCUACUACCUCA,pre-steady-state target cleavage rate,[1],0.0424 ± 0.0067
same,pre-steady-state target cleavage rate,[2],0.0596 ± 0.021
GGAGACGAUACUAUAGAACCUACUAGCUCA,pre-steady-state target cleavage rate,[1],0.0159 ± 0.0077
same,pre-steady-state target cleavage rate,[2],0.00419 ± 0.0018
GGAGACCAUACAAUACAUCCUACUACCUCA,pre-steady-state target cleavage rate,[1],0.209 ± 0.025
same,pre-steady-state target cleavage rate,[2],0.00484 ± 0.003
GGAGACCUAACUAUACAACCCACUACCUCA,pre-steady-state target cleavage rate,[1],0.0098 ± 0.0041
same,pre-steady-state target cleavage rate,[2],0.00404 ± 0.0036
GGAGACCUUACUAUACAACCUACUACUUCA,pre-steady-state target cleavage rate,[1],0.116 ± 0.016
same,pre-steady-state target cleavage rate,[2],0.0046 ± 0.003
GGAGAGGAUACUAUACAACCUUCAACCUCA,pre-steady-state target cleavage rate,[1],0.00483 ± 0.0021
same,pre-steady-state target cleavage rate,[2],0.00352 ± 0.0022
GGAGACCAUACUAUACAACCUACUGCCUCA,pre-steady-state target cleavage rate,[1],0.139 ± 0.015
same,pre-steady-state target cleavage rate,[2],0.00606 ± 0.0025
GGAGUGGAUACUAAACAACCUAGUACCUCA,pre-steady-state target cleavage rate,[1],0.0567 ± 0.011
same,pre-steady-state target cleavage rate,[2],0.00256 ± 0.0016
GGAGUGGUUACUAUUCAACCUACUACCUCA,pre-steady-state target cleavage rate,[1],0.202 ± 0.012
same,pre-steady-state target cleavage rate,[2],0.00293 ± 0.0021
GGAGAGGAUACUAUACAACCUACUACCUGCA,pre-steady-state target cleavage rate,[1],0.137 ± 0.012
same,pre-steady-state target cleavage rate,[2],0.00613 ± 0.0026
GGAGACGAUACUUUACAACCAACUACCUCA,pre-steady-state target cleavage rate,[1],0.00466 ± 0.0023
same,pre-steady-state target cleavage rate,[2],0.00358 ± 0.0022
GGAGAGGAUACUAAACAAGCUACUACCUCA,pre-steady-state target cleavage rate,[1],0.165 ± 0.014
same,pre-steady-state target cleavage rate,[2],0.00412 ± 0.0017
GGAGUGGAUGACUAUACAACCUACUACCUCA,pre-steady-state target cleavage rate,[1],0.0838 ± 0.019
same,pre-steady-state target cleavage rate,[2],0.00475 ± 0.0037
GGAGACCUAUGAUAUGUUGCUACUACCUA,pre-steady-state target cleavage rate,[1],< 0.0001
same,pre-steady-state target cleavage rate,[2],< 0.0001
